Sfp PPTase inh: inhibitors of Bacillus subtilis Sfp phosphopantetheinyl transferase; Potency, µM, for inactives: largest response in the series, negative = inhibition, actives largely listed as inhibitors; Q9F4F7; hit rate 3.5% among 310,000; Biochemical Sfp PPTase activity, qHTS;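 note: the enzyme is Sfp with the accession as filed and its product quenches rhodamine fluorescence; potency is the fitted concentration of half-maximal effect; 0% = enzyme reaction without inhibitor and -100% = no enzyme wells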
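With Hepes-Na pH 7.6 buffer containing 10 mM MgCl2, Sfp (15 nM) modified BHQ-2-YbbR (12.5 uM) using rhodamine-CoA (5 uM). Two reads 30 minutes apart at 525/598 nm yielded each well's rate.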
FBPA coupling cs: counter-screen for Giardia aldolase inhibitors: coupling enzyme system; coupling enzyme system counterscreen, AmpLite Red fluorescence; activity change, negative = inhibition, % at 58.2 µM, hits read low; hit rate 0.67% among 290,000; AID 2472; in the data active = activity change below about -30%
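Final compound at 57.5 uM, incubated 10 min at RT with coupling enzyme reagent (glyceraldehyde-3-phosphate), then 20 min with substrate and AmpLite Red detection. Fluorescence read at 525/598 nm; tests interference with the coupling assay, not aldolase inhibition.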
Giardia kill: Giardia lamblia killing; Giardia lamblia trophozoite viability; activity change, % at 7.66 µM, hits read low; hit rate 0.15% among 340,000; AID 540267; in the data active = activity change below about -80%; inconclusive = between about -30% and that limit;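 note: parasites exposed to compound for two days anaerobically before the ATP read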
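Media and compound were dispensed first, then trophozoites at 100 cells/well; plates sat 48 hrs at 37 deg C without oxygen before ATP luminescence reagent was added and read after 15-30 min at room temperature.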
ELG1 DNA repair: blocks ELG1-dependent DNA repair in HEK293T cells | Potency, µM (titrated, usually from 46.1 µM), without a hit: at the highest dose activity change, negative = inhibition, actives largely listed as inhibitors | AID 504467 | HEK293T ELG1-luciferase reporter, luminescence, 16 h; DNA damage induced by 5-fluorouridine | hit rate 2.3% among 330,000; note: potency is the fitted concentration of half-maximal effect; nearly all actives have a fitted effect of over 55% in size
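In this reporter screen, reduction of luminescence relative to DMSO vehicle indicated activity. Compounds and 5-fluorouridine were added together to 2,000 cells per well, incubated for 16 hr at 37 °C, then developed with ONE-Glo.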
The depositor's hits bear a star; u = inconclusive; x = not tested or not shown; ! = a repeat was not active. This is a sample that favours compounds with a hit; in the whole collection about 5.5% have one here. Unless noted, calls come from the whole dose curve; as a rule, active = well fitted curve in the direction sought with a large enough effect; inconclusive = small, poorly fitted or top-dose-only effect, or another doubt; inactive = no such curve, though single readings can be large; an effect the other way counts as inactive or inconclusive. Unless noted, % is set by controls: 0 for no effect and ±100 for the full control effect.

SMILES	Sfp PPTase inh	FBPA coupling cs	Giardia kill	ELG1 DNA repair
COc1ccccc1C(=O)NC(=O)COC(=O)c1cccc(OC(F)F)c1	x	x	-1.4	-1.4%
COc1ccc(C)cc1NC(=O)c1sc2ncnc(N3CCN(c4ccccn4)CC3)c2c1C	1.5%	-3.0	0.6	6.51µM*
CC(C)C[C@H](NC(=O)[C@H](CO)NC(=O)[C@H](C)NC(=O)[C@H](CCCN=C(N)N)NC(=O)[C@H](CCCN=C(N)N)NC(=O)[C@@H](N)CC(C)C)C(=O)NCC(=O)O	15.2%	1.2	x	x
Cc1nc2ccc(NC(=O)c3cncc(Br)c3)cc2s1	6.6%	1.7	19.6	23.1µM*
Cn1c(=O)[nH]c(=O)c2c1nc(SCCN1CCCCC1)n2CCCc1ccccc1	3.55µM*	-9.0	9.6	-25.5%
CCOC(=O)c1cnc2ccc(OCC)cc2c1NCc1ccccc1	31.6µM*	-44.2*	4.6	u
O=C1OC(CN(Cc2ccccc2)Cc2ccccc2)CN1N=Cc1ccc([N+](=O)[O-])o1 (stereo not given)	x	x	-93.9*	x
CCSc1ccccc1C(=O)Nc1cc(OC)c(OC)c(OC)c1	15.8µM*	0.6	-6.6	u
O=C(COc1ccc(Br)cc1Br)NC(=S)N1CCCc2ccccc21	56.2µM*	-2.1	4.4	u
Cc1cc(Cl)ccc1NC(=O)CSc1nnc(-c2ccncc2)n1Cc1ccco1	u	5.3	-2.0	u
C=C(C)CNC(=S)Nc1sc2c(c1C(=O)OCC)CC(C)(C)OC2	39.8µM*	0.4	14.0	-8.5%
COc1ccc(OC)c(NC(=O)COc2ccc3c(c2)CCC3)c1	x	x	-21.4	14.5%
CN(C)C(=O)CSc1n[nH]c(=O)n1CCc1ccccc1	13.5%	0.1	10.1	-1.6%
Cc1nn(Cc2c(Cl)cccc2Cl)c(C)c1NC(=O)c1cnn2c(C(F)F)cc(-c3ccccc3)nc12	-26.5%	2.3	6.8	u
CCCc1ncc(CN2CCC(C(=O)Nc3cccc(-c4cscn4)c3)CC2)cn1	11.9%	1.4	9.4	8.2µM*
Cn1cc(CN(Cc2ccccn2)C[C@@H]2CCC(=O)N2)c(-c2ccccc2F)n1	79.4µM*	1.7	27.9	8.7%
Cc1ccc(C(=S)N2CCCCCC2)cc1	44.7µM*	5.4	1.7	-8.1%
CCSc1nnc(NC(=O)C2Cc3ccccc3CN2C(=O)c2ccco2)s1 (stereo not given)	39.8µM*	0.9	16.7	14.2%
O=C(CSc1ccc([N+](=O)[O-])cc1)Nc1cccc(S(=O)(=O)Nc2ccccc2F)c1	44.7µM*	3.5	-23.8	u
Nc1nc(=S)c2ncn([C@@H]3O[C@H](CO)[C@@H](O)[C@H]3O)c2[nH]1	x	x	11.0	u
CCN(c1ccccc1)S(=O)(=O)c1ccc(Cl)c(NC(=O)CN(C)Cc2cccc(F)c2)c1	x	x	-8.1	x
O=C(NCCC(=O)N1CCc2ccccc21)c1ccco1	4.1%	-3.5	-6.8	u
COc1ccc(NS(=O)(=O)c2cccc(C(=O)NNC(=O)CNC(=O)c3ccc(C)cc3)c2)cc1	x	x	-21.6	22.2%
COc1cc(OC)cc(C(=O)NC(C(=O)Nc2ccc3c(c2)CCC3)C(C)C)c1 (stereo not given)	x	x	-19.9	7.3µM*
N#C/C(=C\c1c(N(Cc2ccccc2)Cc2ccccc2)nc2ccccn2c1=O)C(N)=O	-9.7%	-0.3	-1.5	16.4µM*
SMILES	Sfp PPTase inh	FBPA coupling cs	Giardia kill	ELG1 DNA repair
Cc1ccc(OCCC(=O)OCC(=O)Nc2ccc(C)c(S(=O)(=O)N3CCOCC3)c2)cc1	x	x	-6.6	x
COC(=O)/C(=C/c1ccco1)NC(=O)c1ccc(Br)o1	44.7µM*	-9.3	-1.3	2.2%
CCCS(=O)(=O)Nc1ccc(N2CCCCC2)c(S(=O)(=O)Nc2ccccc2OC)c1	x	x	-2.0	-3.8%
CC(C)CCCNc1nc(N2CCOCC2)nc(N2CCOCC2)n1	0.2%	0.9	6.5	10.3µM*
Cc1noc(C)c1COc1ccccc1C(=O)N1CCN(c2cccc(C(F)(F)F)c2)CC1	x	x	-8.0	0.0%
CC(=O)c1ccc(S(=O)(=O)Nc2ccc(C(=O)NCCCn3ccnc3)cc2)cc1	x	x	3.8	7.7%
CCN(CC)c1ccc(/C=C2/SC(=O)N(C(C)C)C2=O)o1	3.16µM*	-38.3*	-11.7	u
O=C(C1CCN(c2ncnc3c2sc2cccc(F)c23)CC1)N1CCCC1	-5.0%	-43.7*	x	7.4%
CCOC(=O)CCNC(=O)Nc1ccc2nc(C)n(Cc3ccc(Cl)cc3)c(=O)c2c1	-13.4%	3.9	-9.0	14.6µM*
CCN(CC)c1ccc(N)cc1S(=O)(=O)Nc1ccc(OC)cc1	-24.9%	-2.4	0.3	0.0%
C/C(=N\NC(=O)c1ccc(CN2CCc3ccccc3C2)cc1)c1ccccc1O	9.7%	1.2	0.2	3.26µM*
Cc1oc(=O)c(NC(=O)c2ccc(Cl)cc2)cc1C(=O)c1ccccc1	8.91µM*	-5.7	-10.3	u
COc1ccccc1C(C)Nc1ccc(S(=O)(=O)N2CCN(C)CC2)cc1[N+](=O)[O-] (stereo not given)	x	x	-12.7	-19.3%
CC1CCCCN1CC(=O)NC(c1ccccc1)c1ccccc1 (stereo not given)	79.4µM*	-1.9	-19.8	-11.5%
COc1ccc(/C=C2\SC(=NCc3ccccc3)N(Cc3ccccc3)C2=O)cc1OC	-7.4%	-1.5	-15.1	13µM*
N#CCCCCn1ccc(NC(=O)c2ccc(Cl)cc2O)n1	x	x	-3.2	x
CCOC(=O)c1c(NC(=O)Cc2ccccc2)sc2c1CCN(CC)C2	5.1%	-0.8	3.4	u
Cc1ccc(C(c2nnnn2CC2CCCO2)N2CCN(C(=O)c3ccco3)CC2)cc1 (stereo not given)	10.0%	-1.3	2.5	3.2%
CCN1C[C@@H]2[C@@H]3C(=O)N(C)C(=O)[C@@H]3[C@](CC)(C(=O)OC)N2C1=NCc1ccccc1	x	x	-17.3	x
O=C(O)CN1C(=O)/C(=C/c2ccc(N3CCCCC3)o2)SC1=S	28.2µM*	-14.3	-26.2	-3.7%
COc1ccc(C(=O)/C=C2\NCCc3cc(OC)c(OC)cc32)cc1OC	-8.1%	1.1	2.8	14.6µM*
COc1cc(-c2c(-c3ccsc3)sc3ccccc23)cc(OC)c1OC	x	x	-17.0	26.7%
Cc1c(Cl)cccc1NC(=S)NC1CC1	-8.5%	1.6	-1.7	-7.3%
Cc1ccc(S(=O)(=O)CCC(=O)OCC(=O)c2c(N)n(CC(C)C)c(=O)n(C)c2=O)cc1	21.3%	x	-5.5	-9.3%
N#CCCn1c(=O)c(CCc2ccccc2)nc2cnc(Oc3cccc(Cl)c3)nc21	10.5%	-0.8	x	x
COc1ccc(/C=C2\SC(=O)N(CC(=O)NC3CCS(=O)(=O)C3)C2=O)cc1 (stereo not given)	u	-1.1	-9.4	u
COC(=O)c1ccc(NC(=S)NNC(=O)CC(C)C)cc1	44.7µM*	9.1	-2.5	12.3%
O=C(NCC1CCCO1)c1ccc([N+](=O)[O-])o1 (stereo not given)	20.5%	x	u	-19.0%
O=C1c2cccc(O)c2C(=O)c2c(O)cccc21	28.2µM*!	0.4	x	-26.7%

From PubChem
